Here are results for two compounds from PubChem BioAssay (EPA / NIEHS).

The term AC50 denotes the midpoint of the concentration-response curve, whichever way the signal moves.

Results filed as inconclusive are left out. The source made the active and inactive calls. How the source made its calls, unless noted: active means hit-call score of the fitted dose curve at least 0.9, where 1 is the maximum; inconclusive means response in the unintended direction; inactive means score below 0.9.

Test [1] can be described thus: CCTE_Harrill_HTTr_Apoptosis_MCF7: CCTE's 6-hour Apoptosis Assessment for the High-Throughput Transcriptomics (HTTr) Platform, in MCF-7 cells cultured in DMEM + 10% fetal bovine serum, Harrill Lab (AID 2284011; active means hit-call score of the fitted dose curve at least 0.9, where 1 is the maximum; inactive means score below 0.9). The method in brief:
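MCF-7 (DMEM + 10% FBS), 384-well; 8-pt dilution series, 6 h chemical exposure; caspase-3/7 activation via CellEvent Caspase 3/7 Green, HCI; bidirectional fit vs DMSO.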

A further test concerns the target PGR (gene 5241) (UniProt P06401). In words: TOX21_PR_BLA_Followup_Antagonist_ratio: Tox21 HEK293 Progesterone Receptor (PR) Antagonism Beta-lactamase Follow-Up Assay, Ratio (AID 2283934). The method in brief:
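PR-UAS-bla HEK293T cells, 3,000/well in 2% charcoal-stripped FBS, given compound plus 1nM R5020 agonist for 16 hr at 37C. Beta-lactamase FRET substrate 2 hours, ratio cleaved/uncleaved fluorescence; viability by CellTiter-Glo in same wells.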

Test [2] is described as follows: TOX21_PR_BLA_Followup_Antagonist_viability: Viability Assessment in the Tox21 HEK293 Progesterone Receptor (PR) Antagonism Beta-lactamase Follow-Up Assay (AID 2283936).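 Further: hits lower the luminescence signal meaning cytotoxicity.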 The method in brief:
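PR-UAS-bla HEK293T cells (3,000/well, 2% charcoal-stripped FBS) given compound plus R5020 agonist, 16 h at 37C. CellTiter-Glo added after bla read, 30 min at room temperature; luminescence loss indicates cytotoxicity.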

A short description of test [3]: TOX21_PR_LUC_Followup_Antagonist_viability: Viability Assessment in the Tox21 HEK293 Progesterone Receptor (PR) Antagonism Luciferase Follow-Up Assay (AID 2283940). The method in brief:
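HEK293-PR-A-luc cells kept in charcoal-stripped FBS medium were plated 5 h before compound addition, then exposed 16 h at 37C; viability read as cellular ATP by luciferase luminescence, loss of signal indicating cytotoxicity.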

Test [4] in a line: TOX21_PR_LUC_Followup_Agonist_viability: Viability Assessment in the Tox21 HEK293 Progesterone Receptor (PR) Agonism Luciferase Follow-Up Assay (AID 2283941).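 Further: loss of signal means cytotoxicity so actives lower viability.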 The procedure, abridged: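 HEK293-PR-A-luc cells, kept in 10% charcoal-stripped FBS medium, were treated with compounds for 16 h at 37C. Viability read as cellular ATP by luciferase-coupled luminescence; loss of signal indicates cytotoxicity.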

Chain of PGR (gene 5241) (P06401 whole entry, looked up): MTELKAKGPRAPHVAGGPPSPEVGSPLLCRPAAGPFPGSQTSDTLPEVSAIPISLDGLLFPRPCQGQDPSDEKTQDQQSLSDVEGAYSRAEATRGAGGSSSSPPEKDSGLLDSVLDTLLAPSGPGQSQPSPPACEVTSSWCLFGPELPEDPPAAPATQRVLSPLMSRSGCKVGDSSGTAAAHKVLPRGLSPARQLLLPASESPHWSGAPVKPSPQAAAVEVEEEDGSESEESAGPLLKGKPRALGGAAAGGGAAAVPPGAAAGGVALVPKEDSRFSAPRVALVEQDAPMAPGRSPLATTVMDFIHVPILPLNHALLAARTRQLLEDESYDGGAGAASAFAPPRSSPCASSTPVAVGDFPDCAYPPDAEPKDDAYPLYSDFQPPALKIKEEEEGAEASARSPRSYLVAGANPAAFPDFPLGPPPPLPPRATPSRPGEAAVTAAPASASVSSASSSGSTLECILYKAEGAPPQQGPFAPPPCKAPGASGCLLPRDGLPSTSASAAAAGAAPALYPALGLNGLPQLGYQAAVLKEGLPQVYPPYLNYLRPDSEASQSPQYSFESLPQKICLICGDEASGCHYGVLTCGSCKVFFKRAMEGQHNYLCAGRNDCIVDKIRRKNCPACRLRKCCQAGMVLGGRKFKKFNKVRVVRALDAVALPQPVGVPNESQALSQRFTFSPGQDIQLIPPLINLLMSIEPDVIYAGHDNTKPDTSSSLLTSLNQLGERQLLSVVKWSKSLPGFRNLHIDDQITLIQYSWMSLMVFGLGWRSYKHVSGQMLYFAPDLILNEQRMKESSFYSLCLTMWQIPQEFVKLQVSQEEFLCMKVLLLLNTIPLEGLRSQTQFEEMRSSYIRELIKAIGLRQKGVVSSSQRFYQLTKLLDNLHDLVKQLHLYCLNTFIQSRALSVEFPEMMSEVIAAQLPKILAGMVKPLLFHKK

With `FC(F)(F)c1ccc(OCCCOc2c(Cl)cc(OCC=C(Cl)Cl)cc2Cl)nc1`, in test [1], the outcome was inactive.

Regarding `O=C1CN=C(c2ccccc2)c2cc(Cl)ccc2N1CC1CC1`, the AC50 in the test with PGR (gene 5241) is 23 µM (active). The compound was classed as inactive in test [2], in test [3] and in test [4].
